8 compounds from PubChem BioAssay (NCI) can be followed below.

The structures appear in SMILES notation. About 79,000 compounds went through this panel and 15% of them were active in at least one assay; those are over-represented in the sample as a whole. A number with no mark means an inactive call. The source made the active and inactive calls. No stated cut-off is given here; in the data, active means growth inhibition above about 70%; inactive means the rest.

The assay can be described thus: NCI Yeast Anticancer Drug Screen. Data for the CLN2oe strain (AID 163).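 Further: 0% = growth of vehicle-only control cultures.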 The settings on record: S. cerevisiae CLN2oe strain, stronger effect = higher value. Here is the method: Growth inhibition of yeast strains with defined genetic alterations is measured as a screen for potential anti-cancer activity. Selected strains with alterations in DNA damage repair or cell cycle control were exposed to compounds and growth inhibition was measured relative to vehicle treated controls. The strain used in this assay is CLN2oe

For the compound `CSc1nc(=S)[nH]c2c1c(C)nn2-c1ccccc1`, the growth inhibition (at 1.2 µM) is -8%; the growth inhibition (at 3.7 µM) is 0%; the growth inhibition (at 11.0 µM) was -4%; the growth inhibition (at 33.0 µM) was 3%; the growth inhibition (at 100.0 µM) is -14%.

In the case of `CN(C)CCOc1ccc2c(c1)C/C(=C/c1ncc([N+](=O)[O-])n1C)C2=O`, the growth inhibition is, setting by setting: (at 1.2 µM) 26%; (at 3.7 µM) 35%; (at 11.0 µM) 31%; (at 33.0 µM) 27%; (at 100.0 µM) 64%.

Turning to `CCc1ncnc2cc(OCC3CO3)c(OC)cc12` (stereo not given), the growth inhibition is 20% (at 1.2 µM); 15% (at 3.7 µM); 27% (at 11.0 µM); 30% (at 33.0 µM); 52% (at 100.0 µM).

`COc1cc2c(c(OC)c1OC)-c1c(cc3c(c1OC)OCO3)CC(C)C(C)(O)C2OC(=O)c1ccccc1` (stereo not given): the growth inhibition (at 1.2 µM) is 27%; the growth inhibition (at 3.7 µM) is 17%; the growth inhibition (at 11.0 µM) is 16%; the growth inhibition (at 33.0 µM) is 20%; the growth inhibition (at 100.0 µM) is 45%.

For the compound `Cc1ccc(Cl)c2[nH]c(-c3ccccc3)cc(=O)c12`, the growth inhibition is 0% (at 1.2 µM); -5% (at 3.7 µM); -1% (at 11.0 µM); -5% (at 33.0 µM); 1% (at 100.0 µM).

Regarding `CCCCCCCCCCCC(=O)N(C)C`, the growth inhibition is 2% (at 1.2 µM); 19% (at 3.7 µM); 2% (at 11.0 µM); 0% (at 33.0 µM); 98% (active) (at 100.0 µM).

On to `CCOC(=O)c1cc(-c2ccc(Cl)cc2)c([N+](=O)[O-])n1C`, for which the growth inhibition was 10% (at 1.2 µM); -3% (at 3.7 µM); 7% (at 11.0 µM); 60% (at 33.0 µM); 96% (active) (at 100.0 µM).

Take `CCCCCCCCCCCC1=C(O)C(=O)C=C(O)C1=O`: the growth inhibition (at 1.2 µM) is -7%; the growth inhibition (at 3.7 µM) is -17%; the growth inhibition (at 11.0 µM) was 63%; the growth inhibition (at 33.0 µM) is 93% (active); the growth inhibition (at 100.0 µM) is 91% (active).
